This is part of a sample that, as a whole, favours compounds with a hit. Of some 83,000 tested, about 20% had one in any assay.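 Each cell line was grown in a 96-well plate and treated with one concentration of compound for 48 hours. Values below 10 were considered active.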 Unmarked numbers belong to inactive results. Activity calls are given as the source filed them.
Key:
Assay in all cases: NCI-60 one-dose screen, 48 h (100 = growth as untreated, 0 = no growth, -100 = all killed)
Details in all cases: 10 µM unless noted
T-47D breast = test system: T-47D breast
BT-549 breast = test system: BT-549 breast
MDA-MB-435 melanoma = test system: MDA-MB-435 melanoma
SW-620 colon = test system: SW-620 colon
MCF7 breast = test system: MCF7 breast
HCT-116 colon = test system: HCT-116 colon
HCC-2998 colon = test system: HCC-2998 colon
KM12 colon = test system: KM12 colon

SMILES | growth (T-47D breast) | growth (BT-549 breast) | growth (MDA-MB-435 melanoma) | growth (SW-620 colon) | growth (MCF7 breast) | growth (HCT-116 colon) | growth (HCC-2998 colon) | growth (KM12 colon)
CCn1c2ccc(/C=N/NS(=O)(=O)CCN(C)C)cc2c2cc(/C=N/NS(=O)(=O)CCN(C)C)ccc21 | 102% | 99.1% | 96.9% | 90.8% | 89.4% | 99.4% | 104% | 106%
Cc1nc(-c2cc3ccccc3c(N3CCN(C)CC3)n2)cs1 | 84.3% | 97.5% | 99.9% | 98.6% | 92.7% | 93% | 95.3% | 103%
CC(=O)Nc1ccc(C)c(Nc2cc(-c3ccc(-n4cccn4)cc3)[nH]n2)c1 | 53% | 30.4% | -26.4% (active) | 31.5% | 23.4% | 19.3% | 83.2% | 30.8%
CCc1ccc(NC(=O)N[C@@H](Cc2cccc(F)c2)C(=O)N[C@@H]2C(=O)N3CCC[C@H]3C(=O)N3CCCC[C@H]3C(=O)N[C@@H](CO)C(=O)N3C[C@H](C)C[C@H]3C(=O)O[C@H]2C)c(F)c1 | 23.1% | 28.5% | 20.3% | 34.6% | 14.9% | 10.8% | 24.1% | 37.8%
CCOC(=O)C1=C(C)Nc2nnc(Nc3ccccc3)n2C1c1ccccc1 (stereo not drawn) | 58.2% | 84% | 86.8% | 35.2% | 55.7% | 7.91% (active) | 105% | 94.7%
CN(c1ccc(F)cc1)S(=O)(=O)c1ccc(-c2cnc(C3CC3)o2)cc1 | 54.1% | 46.2% | -26.2% (active) | 32.9% | 23.7% | 18.7% | 22.3% | 18.5%
N#Cc1c(NC(=O)c2ccc(F)c(Cl)c2)sc2c1CCC(=O)C2 | -18.3% (active) | 2.09% (active) | -39.5% (active) | -24% (active) | 4.86% (active) | 0.878% (active) | 25.8% | 4.23% (active)
CCOC(=O)c1c(NC(=O)c2ccc(F)cc2F)sc2c1CCC(=O)C2 | 81.4% | 94.2% | 98.9% | 69.7% | 93.4% | 96.5% | 107% | 90.9%
COc1ccc2c(c1)c(-c1nn3c(=O)cc(-c4ccccc4)nc3s1)cn2C | 16% | 49.8% | -23.8% (active) | 28.1% | 18.9% | 22.7% | 75.2% | 44.7%
COc1ccccc1/C=C/C=N/NC1=NC2C(S1)N(C)C(=O)N2c1ccccc1 (stereo not drawn) | 77.8% | 10% | -20.6% (active) | 17.7% | 13.4% | 3.81% (active) | 19.9% | 7.34% (active)
NC(N)=NS(=O)(=O)c1ccc(N=NC2C(=O)NN(c3ccccc3)C2=O)cc1 (stereo not drawn) | 95.8% | 107% | 101% | 100% | 93.2% | 97.3% | 103% | 103%
Oc1ccc(-c2nnc(SCc3ccc(O)c4ncccc34)n2-c2ccccc2)cc1 | 14.8% | 26.9% | 21.5% | 16.4% | 2.53% (active) | 12.7% | 27.3% | 17.3%
CN(C)C(=O)C1=NC(CO)C(=O)N(c2ccc(Cl)cc2)N1 (stereo not drawn) | 98.6% | 99.2% | 106% | 103% | 95.6% | 88.3% | 109% | 98.2%
CCN1CCN(c2cc(C(=O)Nc3nc4ccc(Oc5ccnc(C(=O)NC)c5)cc4s3)cc(C(F)(F)F)c2)CC1 | 72% | 149% | 68.6% | 77.5% | 51.9% | 57.9% | 90.3% | 56.9%
Cc1ccc(Nc2ncnc3c2c(C)nn3-c2ccc([N+](=O)[O-])cc2)cc1 | 78.8% | 92.5% | 95.7% | 65.5% | 83% | 58.9% | 97.4% | 81.2%
O=C(/C=C1\C=CN(CCCCO)c2ccccc21)n1ccc2ccccc21 | 99.6% | 112% | 106% | 104% | 95.8% | 108% | 112% | 100%

SMILES | growth (T-47D breast) | growth (BT-549 breast) | growth (MDA-MB-435 melanoma) | growth (SW-620 colon) | growth (MCF7 breast) | growth (HCT-116 colon) | growth (HCC-2998 colon) | growth (KM12 colon)
O=c1[nH]c(CNc2ccc(NCc3c(-c4ccccc4)no[n+]3[O-])cc2)nc2c1cnn2-c1ccccc1 | 42.5% | 62.1% | 77.8% | 92.8% | 50.1% | 49.6% | 84.4% | 73.3%
CCCC(=O)NC(c1cccnc1)c1cc(C(C)=O)c2cccnc2c1O (stereo not drawn) | 41.7% | 32.2% | 34.5% | 38% | 18.8% | 25.5% | 24.9% | 21.4%
N#C/C(=C\c1ccc(Cl)cc1Cl)C(N)=O | 93.7% | 102% | 98.5% | 88.3% | 76.2% | 74% | 103% | 103%
CCOC(=O)c1c(NCC(=O)Nc2cccc(Cl)c2)sc2c1CCCC2 | 63.4% | 70.1% | -2.01% (active) | 76.1% | 43% | 73.5% | 103% | 95.8%
Nc1n[nH]c2cccc(C#Cc3cccc(NC(=O)c4cccc(OC(F)(F)F)c4)c3)c12 | 33.6% | 85% | 41% | 57.1% | 58.8% | 21.7% | 38% | 58%
Cc1cc(NS(=O)(=O)c2ccc(-c3cnc(C4CC4)o3)cc2)ccc1I | 32.5% | 36% | 3.85% (active) | 25.5% | 25.4% | 28.3% | 63.8% | 27.4%
Cc1csc(Nc2cccc(Nc3nc(C)cs3)c2)n1 | 36.1% | 73.7% | 82.1% | 88.6% | 73.3% | 56.5% | 90.3% | 87.8%
Cc1ccc(/C=C/CC(=O)Nc2ccc(C(=O)Nc3ccc(F)cc3N)nc2)cn1 | 10.8% | 48.5% | 18.6% | 26.8% | 18.4% | 17.7% | 31.4% | 49.5%
COc1cc(CNC(=O)Cc2ccccc2[N+](=O)[O-])ccc1OCC(=O)NO | 103% | 106% | 106% | 110% | 95.1% | 107% | 108% | 101%
Oc1ccc(CSc2nnc(-c3ccccc3)o2)c2cccnc12 | 4.16% (active) | 29.4% | 21.8% | 14.5% | 9.21% (active) | 16.6% | 37.6% | 17.3%
CCOc1ccc2nc(NC(=O)Nc3ccccc3C)sc2c1 | 47.7% | 53.8% | -11.1% (active) | 29.2% | 27.7% | 39.8% | 81.4% | 40.7%
CCOC(=O)c1c(NCC(=O)Nc2cccc([N+](=O)[O-])c2)sc2c1CCCC2 | -28.2% (active) | -57.3% (active) | -91.5% (active) | -2.82% (active) | -12.8% (active) | -21% (active) | -76.5% (active) | -20.4% (active)
Fc1ccccc1/C=C(/C1=NCCN1)n1cnc2ccccc21 | 99.1% | 102% | 96.2% | 101% | 86.2% | 98.7% | 102% | 96.5%
CN1CCN(c2ccc(NC(=O)Nc3ccc4c(ccn4-c4cccc(C(N)=O)n4)c3)cc2C(F)(F)F)CC1 | 80.6% | 89.9% | -45.2% (active) | -10.5% (active) | 10.7% | 12.3% | 63.4% | 22%
Cc1ccccc1/C=C/c1nn2c(-c3ccoc3C)nnc2s1 | 90.5% | 111% | 96.3% | 104% | 83.9% | 106% | 108% | 105%

From PubChem BioAssay (NCI)
